# Experimental data published in PubChem BioAssay (NCI).
# Compounds without any hit were thinned out: in the full panel of roughly 83,000, 20% have a hit.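 Activity criterion: percent growth below 10, measured after cells in 96-well plates were exposed to a single compound concentration for 48 hours.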 Values without a mark were called inactive. The source made the active and inactive calls.
# Test system: HS 578T breast
# Assay: NCI-60 one-dose screen, 48 h (100 = growth as untreated, 0 = no growth, -100 = all killed)
# Conditions: 10 µM
row,Compound,growth [%]
1,CS(=O)(=O)c1nccc(-c2c(-c3cccc(OCCc4ccccc4)c3)nc3sccn23)n1,92.4
2,C(=N\Nc1ncnc2sc3c(c12)CCNC3)/c1cccc2ccccc12,96.8
3,CNS(=O)(=O)Oc1ccc(-c2sc3cc(OS(=O)(=O)NC)ccc3c2C(=O)c2ccc(OCCN3CCCCC3)cc2)cc1,58.9
4,CCCCC/C=C/C/C=C/CCCCCCCC1=NC(C)(C)CN1C(C)C,26.7
5,C#C[C@]1(O)CCC2C3CCc4cc(OC5CCCC5)ccc4C3CC[C@@]21C (some centres not stated),85.6
6,O=C(N/N=C/c1c(Cl)cccc1Cl)c1ccccc1Nc1cccc(C(F)(F)F)c1,85
7,COc1cccc(-c2nc3sccn3c2-c2cccc(S(C)(=O)=O)c2)c1,99.3
8,CC(=O)Nc1ccc(S(=O)(=O)c2ccnc3cc(Cl)ccc23)cc1,85.2

# Test system: NCI/ADR-RES ovarian
# Assay: as above
# Conditions: 10 µM
row,Compound,growth
1,NS(=O)(=O)Oc1ccc(NC(=O)C2CCCCCC2)cc1,103%
2,O=C(CSc1nnc(-c2cccnc2SCc2ccccc2)o1)Nc1nc(Cl)cc(Cl)n1,101%
3,O=C1/C=C/[C@@H](O)[C@@H]2C[C@@H](O)C[C@H]2/C=C/CCC[C@H](CCc2ccc(NC(=S)Nc3ccc4c(c3)C(=O)OC43c4ccc(O)cc4Oc4cc(O)ccc43)cc2)O1,10.9%
4,O=C(CCl)Nc1ccc(Cc2ccc(NC(=O)CCl)cc2)cc1,2.83% (active)
5,Cc1cc(Cl)ccc1Nc1nc(C(F)(F)F)ccc1C(=O)N/N=C/c1c(Cl)cccc1Cl,11.9%
6,COc1ccc2c(c1)C(=O)/C(=C/c1ccc([N+](=O)[O-])o1)O2,13.4%
7,S=C(SSC(=S)N(c1ccccc1)c1ccccc1)N(c1ccccc1)c1ccccc1,105%
8,CC(C)=CCC/C(C)=C/CC/C(C)=C/CC/C=C(\C)CC/C=C(\C)CCC(=O)Nc1ccn(C2OC(CO)C(O)C2(F)F)c(=O)n1 (configuration not stated),38.8%
9,c1ccc(/C(=N\Nc2ccc3ccccc3n2)c2ccccn2)cc1,11.4%
10,c1ccc(CSc2ncccc2-c2nnc(SCCN3CCOCC3)o2)cc1,107%
11,CN(C)c1ncnc2c1nnn2C1OC(CO)C(O)C1O (configuration not stated),15.3%
12,COc1ccccc1/C=N\N/C(N)=N\N=C\c1ccccc1OC,22.6%
13,COc1cc(/C=C/c2cc(/C=C/c3ccc(O)c(OC)c3)nc(N)n2)ccc1O,39.3%
14,O=C(/C=C/c1cccc(B(O)O)c1)c1cccc(B(O)O)c1,8.08% (active)
15,CN(C)CCC1(c2ccccc2)CCN(C)C1=O (configuration not stated),103%
16,COc1ccc(/C=C/c2nnc(/C=C/c3ccc(OC)c(OC)c3)o2)cc1OC,13.6%
17,CN(C)c1ccc(/C=N/NC(=O)c2ccccc2Nc2cccc(C(F)(F)F)c2)cc1,93%
18,CN(C)CCOc1ccc(-c2nc3sccn3c2-c2ccnc(S(C)(=O)=O)n2)cc1,102%
19,COc1ccc(CCN2CCC(Nc3nc4ccccc4n3Cc3ccc(F)cc3)CC2)cc1,37.7%
20,O=C(CN(C1CCCCC1)C1CCCCC1)Nc1ccc(S(=O)(=O)c2ccc(NC(=O)CN(C3CCCCC3)C3CCCCC3)cc2)cc1,4.04% (active)
21,COc1ccc2nc(-c3ccc(Cl)cc3)cc(-c3nnc(SC/C(=N\O)c4ccccc4)n3-c3ccccc3)c2c1,88.2%
22,Cc1cc(CSc2ccccc2C(=O)N2CC=C(c3ccccc3)CC2)on1,90.7%
23,CCOC(=O)c1cc(C(=O)c2cc(OC)c(OC)c(OC)c2)n2nc(C)ccc12,20.9%
24,O=C(O)c1ccc(-n2cc(CNc3ccc(Cl)cc3)c(-c3ccccc3)n2)cc1,91.6%
25,CNC(=O)c1cc(Oc2ccc3c(c2)sc2nc(-c4ccc(N)cc4)cn23)ccn1,11.2%
26,Nc1ccc(CC[C@H]2CCC/C=C/[C@@H]3C[C@H](O)C[C@H]3[C@H](O)/C=C/C(=O)O2)cc1,-0.671% (active)
27,CNC(=O)c1cn(C2CC2)c2cc(N3CCN(C(=O)c4cc(OC)c(OC)c(OC)c4)CC3)c(F)cc2c1=O,96.7%
28,CN1CCN(C2=Nc3ccccc3Oc3ccc(Cl)cc32)CC1,98%
29,COc1ccc(Cc2cnc(N)nc2N)cc1OC,99.7%
